Assay results: PubChem BioAssay (Tox21)
Inconclusive results are not listed. Some compounds were tested as several samples or in several runs, with calls that do not always agree. Active and inactive are the calls of the source. Calls follow the shape of the dose curve; as a rule, active = well fitted cell-killing curve with a large enough effect in the repeat runs; inconclusive = weak or mixed curves, or effect the other way; inactive = flat fitted curve, though single readings scatter.

assay: qHTS assay to identify small molecule antagonists of the androgen receptor (AR) signaling pathway using the MDA cell line in the presence of 0.5 nM R1881 - cell viability counter screen (AID 1259242); conditions: MDA-kb2 viability, CellTiter-Fluor protease fluorescence, 16 h; series mostly up to 92.4 µM; viability change, negative = cytotoxic: at the top concentration; also: nearly all actives have a fitted effect of over 45% in size
From the text: U.S. Tox21 Program National Center for Advancing Translational Sciences [NCATS] NIH Chemical Genomics Center [NCGC] U.S. Environmental Protection Agency [EPA] National Institutes of Environmental Health Sciences [NIEHS] National Toxicology Program [NTP] U.S. Food and Drug Administration [FDA] Tox21 Assay Overview: Androgen receptor (AR) is an important member of the nuclear receptor family. Its signaling plays a critical role in AR-dependent prostate cancer and other androgen related diseases. Considerable attention has been given in the past decades to develop methods to study and screen for the environmental chemicals that have the potential to interfere with metabolic homeostasis, reproduction, developmental and behavioral functions. Therefore AR binding assay for screening androgen antagonists can be used to identify potential endocrine disruptors. MDA-kb2 cells (from ATCC, deposited by Wilson et al.) were used to screen for AR inhibitors against Tox21 compound libraries. These cells are human breast carcinoma cells that were stably transfected with a luciferase reporter gene under control of the MMTV promoter that contains response elements for both androgen receptor (AR) and glucocorticoid receptor (GR). The current screening for identification of AR inhibitors against Tox21 libraries used lower concentration of (0.5 nM) R1881 as a stimulator. The cytotoxicity of the Tox21 compound libraries against MDA-kb2 cell line was tested by measuring live-cell protease activity using CellTiter-Fluor assay in the same wells.
Tox21 Assay Protocol Summary: MDA-kb2 cells (cells cultured without CO2) were dispensed at 3,000 cells/well in 4 uL of culture medium into white wall/solid-bottom 1536-well plates (Corning Life Sciences, Corning, NY) using a Multidrop Combi (ThermoFisher Scientific, Waltham, MA) dispenser. After the assay plates were incubated at a 37C and 0% CO2 for 5 hr, 23 nL of compounds dissolved in DMSO, positive controls or DMSO only was transferred to the assay plate by a Pintool station (Kalypsys, San Diego, CA). The transfer of compounds was followed by the addition of 1 uL of 0.5 nM (final concentration) agonist (R1881)/culture medium using a Flying Reagent Dispenser (FRD, Aurora Discovery, San Diego, CA). The plates were incubated at 37C and 0% CO2 for 16 hr. For cytotoxicity assay, 1 uL of CellTiter-Fluor reagent (Promega Corporation, Madison, WI) was added to each well using the FRD and after 30 min incubation at 37C and 0% CO2, The fluorescence intensity was measured using ViewLux plate reader (PerkinElmer, Shelton, CT).
% is scaled to controls: 0 for no effect and ±100 for the full control effect; potency is read from the fitted curve at half-maximal effect.

| Compound | viability change, negative = cytotoxic | Potency |
| --- | --- | --- |
| CCCCOP(=O)(CCCC)OCCCC | 7.29% (inactive) | – |
| CCOCn1c(-c2ccc(Cl)cc2)c(C#N)c(Br)c1C(F)(F)F | – | 5.45 µM (active) |
| O=C(O)COc1nc(Cl)c(Cl)cc1Cl | 7.03% (inactive) | – |
| CC(=O)c1cc(C(C)(C)C)cc2c1CCC2(C)C | -2.81% (inactive) | – |
| COc1cc(N)c(Cl)cc1C(=O)NC1CN2CCC1CC2 (stereo not given) | -1.82% [at 42.5 µM] (inactive) | – |
| c1ccc2c(c1)[nH]c1cnccc12 | 0.843% (inactive) | – |
| c1ccc2cc3c(cc2c1)-c1cccc2cccc-3c12 | 2.95% (inactive) | – |
| COCC(=O)N(c1c(C)cccc1C)[C@H](C)C(=O)OC | 0.993% (inactive) | – |
| Nc1c(Oc2ccccc2)cc(O)c2c1C(=O)c1ccccc1C2=O | -21.4% [at 42.5 µM] (inactive) | – |
| O=C(Cl)c1ccc(Cl)cc1 | 0.109% (inactive) | – |
| CCCCCCCCCC[N+](C)(C)CCCCCCCCCC | – | 54.5 µM (active) |
| CC(=[OH+])/C=C(/C)[O-].CC(=[OH+])/C=C(\C)[O-].CC(=[OH+])/C=C(\C)[O-].[Al] | 2.06% (inactive) | – |
| CCOC(=O)OC1=C(c2cc(C)ccc2C)C(=O)NC12CCC(OC)CC2 (stereo not given) | 1.77% (inactive) | – |
| C[C@]12CC[C@@H]3c4ccc(OC(=O)N(CCCl)CCCl)cc4CC[C@H]3[C@@H]1CC[C@@H]2O | 1.36% [at 42.5 µM] (inactive) | – |
| N#CCCC(Br)(C#N)CBr (stereo not given) | -15% (inactive) | – |
| Fc1ccc(Oc2ccnc3cc(Cl)cc(Cl)c23)cc1 | -2.97% (inactive) | – |
| S=C=Nc1cccc2ccccc12 | -2.94% (inactive) | – |
| Oc1ccc(C2(c3ccc(O)cc3)CCCCC2)cc1 | -3.58% (inactive) | – |
| CCOP(=O)(NC(C)C)Oc1ccc(SC)c(C)c1 (stereo not given) | -12% (inactive) | – |
| CN(CCCC(=O)c1cccnc1)N=O | 1.36% (inactive) | – |

| Compound | viability change, negative = cytotoxic | Potency |
| --- | --- | --- |
| CC(C)OS(C)(=O)=O | -1.52% (inactive) | – |
| COC12CC[C@@]3(C[C@@H]1C(C)(O)C(C)(C)C)[C@H]1Cc4ccc(O)c5c4[C@@]3(CCN1CC1CC1)[C@H]2O5 (stereo not given in full) | – | 54.1 µM (active) |
| Oc1ccc(I)cc1 | -2.9% (inactive) | – |
| O=c1ssc(Cl)c1Cl | – | 54.5 µM (active) |
| Clc1ccc(Oc2ccccc2)cc1 | 1.02% (inactive) | – |
| N#Cc1ccc(O)cc1 | 6.68% (inactive) | – |
| O=c1[nH]c2ccccc2n1C1CCN(CCCC(c2ccc(F)cc2)c2ccc(F)cc2)CC1 | – | 54.5 µM (active) and inactive |
| NNC(=O)c1ccccc1 | 1.14% (inactive) | – |
| COC(=O)N(C(=O)N1COC2(C(=O)OC)Cc3cc(Cl)ccc3C2=N1)c1ccc(OC(F)(F)F)cc1 (stereo not given) | 0.787% [at 42.5 µM] (inactive) | – |
| O=[N+]([O-])c1cc(Cl)ccc1Cl | 1.34% (inactive) | – |
| C[CH2][Hg][N]1C(=O)C2C(C1=O)C1(Cl)C(Cl)=C(Cl)C2(Cl)C1(Cl)Cl (stereo not given) | – | 13 µM (active) |
| CCc1ccccc1C | 1.99% (inactive) | – |
| c1cc[c]([Sb]([c]2ccccc2)[c]2ccccc2)cc1 | 3.16% (inactive) | – |
| Fc1cccc(Cl)c1CCl | -1.54% (inactive) | – |
| Nc1ccc(Cc2ccc(N)c(Cl)c2)cc1Cl | 1.11% (inactive) | – |
| COc1ccc(/C(=C/C(=O)N2CCOCC2)c2ccc(Cl)cc2)cc1OC | -4.59% (inactive) | – |
| Oc1ccc(C(c2ccc(O)cc2)(C(F)(F)F)C(F)(F)F)cc1 | -9.61% (inactive) | – |
| CN(C)C(=S)[S-].CN(C)C(=S)[S-].[Cu+2] | – | 5.92 µM (active) |
| CC(C)[C@H](C(=O)OC(C#N)c1cccc(Oc2ccccc2)c1)c1ccc(OC(F)F)cc1 (stereo not given in full) | 4.42% (inactive) | – |
| Nc1ccc(Cl)cc1C(=O)c1ccccc1 | -11.7% (inactive) | – |
